Data: the supplement of paper PMC6288085
Counter-ions that a name gives are not always drawn. ± gives the uncertainty stated by the source.

These molecules were tested on Caenorhabditis elegans N2 (assay: food intake (mean delta OD600 / animal over 72 h) with 50 uM loxapine co-treatment (OD600 units per animal); higher = more food eaten (less suppression of loxapine-induced hyperphagia)). Conditions: first compound 33 µM, loxapine concentration 50 µM.
Protocol: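 C. elegans N2 adults (FUDR-sterilised, day 1) in 96-well plates fed gamma-irradiated bacteria. Each library drug (MedChemExpress FDA-approved library) at 33 uM was combined with loxapine at 50 uM. Food intake was measured as bacterial clearance: the change in OD600 from day 1 to 72 h, normalised per animal (mean over 14-21 wells of about 10-12 worms). Drugs flagged for bacterial lysis or sickness were excluded by the authors.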

Question: With `CC[C@@H](CO)NCCN[C@@H](CC)CO` [ethambutol (dihydrochloride)] + CN1CCN(C2=Nc3ccccc3Oc3ccc(Cl)cc32)CC1 [loxapine] as the molecule, how does the food intake read?
Answer: The food intake was 0.024 ± 0.0019.

Question: Which food intake does the source give for `COc1c(N2C[C@@H]3CCCN[C@@H]3C2)c(F)cc2c(=O)c(C(=O)O)cn(C3CC3)c12` [moxifloxacin (hydrochloride)] + CN1CCN(C2=Nc3ccccc3Oc3ccc(Cl)cc32)CC1 [loxapine] here?
Answer: The food intake was 0.0216 ± 0.0034.

Question: `CN(CCOc1ccc(CC2SC(=O)NC2=O)cc1)c1ccccn1` (stereo not given) [rosiglitazone (maleate)] + CN1CCN(C2=Nc3ccccc3Oc3ccc(Cl)cc32)CC1 [loxapine] was tested. Which food intake did it give?
Answer: Its food intake is 0.0207 ± 0.002.

Question: Which food intake does the source give for `Cn1c(=O)c2nc[nH]c2n(C)c1=O` [theophylline] + CN1CCN(C2=Nc3ccccc3Oc3ccc(Cl)cc32)CC1 [loxapine] here?
Answer: The food intake was 0.00971 ± 0.011.

Question: For `N[C@@H]1CCCCN(c2c(F)cc3c(=O)c(C(=O)O)cn(C4CC4)c3c2Cl)C1` [besifloxacin (hydrochloride)] + CN1CCN(C2=Nc3ccccc3Oc3ccc(Cl)cc32)CC1 [loxapine], which food intake is on record?
Answer: The food intake was 0.0227 ± 0.0056.

Question: Which food intake does the source give for `O=C(c1ccccc1)c1ccc2n1CCC2C(=O)O` (stereo not given) [ketorolac (romethamine salt)] + CN1CCN(C2=Nc3ccccc3Oc3ccc(Cl)cc32)CC1 [loxapine] here?
Answer: The food intake was 0.0225 ± 0.0034.

Question: Which food intake does the source give for `C[N+](C)(C)CCCCCC[N+](C)(C)C` [hexamethonium (bromide)] + CN1CCN(C2=Nc3ccccc3Oc3ccc(Cl)cc32)CC1 [loxapine] here?
Answer: Its food intake is 0.0215 ± 0.0099.

Question: How did the food intake turn out when `CC(=O)NCCCS(=O)(=O)O` [Acamprosate (calcium)] + CN1CCN(C2=Nc3ccccc3Oc3ccc(Cl)cc32)CC1 [loxapine] was run?
Answer: Its food intake is 0.023 ± 0.0036.

Question: With `Nc1ccc(O)c(C(=O)O)c1` [5-Aminosalicylic acid] + CN1CCN(C2=Nc3ccccc3Oc3ccc(Cl)cc32)CC1 [loxapine] as the molecule, how does the food intake read?
Answer: Its food intake is 0.0212 ± 0.0048.

Question: Which food intake does the source give for `CC[C@H]1OC(=O)C[C@@H](O)[C@H](C)[C@@H](O[C@@H]2O[C@H](C)[C@@H](O[C@H]3C[C@@](C)(O)[C@@H](O)[C@H](C)O3)[C@H](N(C)C)[C@H]2O)[C@@H](CC=O)C[C@@H](C)C(=O)/C=C/C(C)=C/[C@@H]1CO[C@@H]1O[C@H](C)[C@@H](O)[C@@H](OC)[C@H]1OC` [Tylosin (tartrate)] + CN1CCN(C2=Nc3ccccc3Oc3ccc(Cl)cc32)CC1 [loxapine] here?
Answer: Its food intake is 0.021 ± 0.0039.

Question: For `CC(C)(C)C(=O)OCOC(=O)[C@@H]1N2C(=O)[C@@H](/N=C/N3CCCCCC3)[C@H]2SC1(C)C` [pivmecillinam (hydrochloride)] + CN1CCN(C2=Nc3ccccc3Oc3ccc(Cl)cc32)CC1 [loxapine], which food intake is on record?
Answer: The food intake was 0.0244 ± 0.0027.

Question: How did the food intake turn out when `COc1ccc(C(=O)NCc2ccc(OCCN(C)C)cc2)cc1OC` [itopride (hydrochloride)] + CN1CCN(C2=Nc3ccccc3Oc3ccc(Cl)cc32)CC1 [loxapine] was run?
Answer: The food intake was 0.0294 ± 0.033.

Question: For `CCOC(N)=O` [urethane] + CN1CCN(C2=Nc3ccccc3Oc3ccc(Cl)cc32)CC1 [loxapine], which food intake is on record?
Answer: The food intake was 0.0215 ± 0.0029.

Question: `C=CC[N+]1([C@H]2C[C@H]3[C@@H]4CC[C@H]5C[C@H](O)[C@@H](N6CCOCC6)C[C@]5(C)[C@H]4CC[C@]3(C)[C@H]2OC(C)=O)CCCC1` [rocuronium (bromide)] + CN1CCN(C2=Nc3ccccc3Oc3ccc(Cl)cc32)CC1 [loxapine] was tested. Which food intake did it give?
Answer: Its food intake is 0.0231 ± 0.0029.

Question: Which food intake does the source give for `CC(C)NCC(O)COc1ccc(CCOCC2CC2)cc1` (stereo not given) [betaxolol] + CN1CCN(C2=Nc3ccccc3Oc3ccc(Cl)cc32)CC1 [loxapine] here?
Answer: The food intake was 0.0265 ± 0.0022.

Question: With `CC(=O)OCC(=O)[C@@]1(O)CC[C@H]2[C@@H]3CCC4=CC(=O)CC[C@]4(C)[C@H]3C(=O)C[C@@]21C` [cortisone (acetate)] + CN1CCN(C2=Nc3ccccc3Oc3ccc(Cl)cc32)CC1 [loxapine] as the molecule, how does the food intake read?
Answer: The food intake was 0.0231 ± 0.0059.

Question: How did the food intake turn out when `C[C@H]1c2cccc(O)c2C(=O)C2=C(O)[C@]3(O)C(=O)C(C(N)=O)=C(O)[C@@H](N(C)C)[C@@H]3[C@@H](O)[C@@H]21` [doxycycline] + CN1CCN(C2=Nc3ccccc3Oc3ccc(Cl)cc32)CC1 [loxapine] was run?
Answer: Its food intake is 0.0161 ± 0.0037.

Question: `CN1C2=CC(=O)/C(=N\NC(N)=O)C=C2CC1S(=O)(=O)O` (stereo not given) [carbazochrome (sodium sulfonate)] + CN1CCN(C2=Nc3ccccc3Oc3ccc(Cl)cc32)CC1 [loxapine] was tested. Which food intake did it give?
Answer: The food intake was 0.0296 ± 0.0057.

Question: With `Cc1ccc(C)c(OCCCC(C)(C)C(=O)O)c1` [Gemfibrozil] + CN1CCN(C2=Nc3ccccc3Oc3ccc(Cl)cc32)CC1 [loxapine] as the molecule, how does the food intake read?
Answer: Its food intake is 0.0247 ± 0.0069.

Question: For `S=C=Nc1ccc(N=C=S)cc1` [p-Phenylene diisothiocyanate] + CN1CCN(C2=Nc3ccccc3Oc3ccc(Cl)cc32)CC1 [loxapine], which food intake is on record?
Answer: The food intake was 0.0229 ± 0.0028.

Question: For `CC=CC(=O)N(CC)c1ccccc1C` [crotamiton] + CN1CCN(C2=Nc3ccccc3Oc3ccc(Cl)cc32)CC1 [loxapine], which food intake is on record?
Answer: Its food intake is 0.0223 ± 0.002.

Question: `O=c1n(CCCN2CCN(c3cccc(Cl)c3)CC2)nc2ccccn12` [trazodone (hydrochloride)] + CN1CCN(C2=Nc3ccccc3Oc3ccc(Cl)cc32)CC1 [loxapine] was tested. Which food intake did it give?
Answer: Its food intake is 0.0285 ± 0.035.

Question: How did the food intake turn out when `Nc1ccc(S(=O)(=O)c2ccc(N)cc2)cc1` [dapsone] + CN1CCN(C2=Nc3ccccc3Oc3ccc(Cl)cc32)CC1 [loxapine] was run?
Answer: Its food intake is 0.0216 ± 0.006.

Question: With `CC(C)[C@H](N)C(=O)OCCOCn1cnc2c(=O)nc(N)[nH]c21` [valacyclovir (hydrochloride)] + CN1CCN(C2=Nc3ccccc3Oc3ccc(Cl)cc32)CC1 [loxapine] as the molecule, how does the food intake read?
Answer: Its food intake is 0.0213 ± 0.0096.

Question: For `CS(=O)(=O)c1ccc([C@@H](O)[C@@H](CO)NC(=O)C(Cl)Cl)cc1` [thiamphenicol] + CN1CCN(C2=Nc3ccccc3Oc3ccc(Cl)cc32)CC1 [loxapine], which food intake is on record?
Answer: Its food intake is 0.0228 ± 0.0025.

Question: `CC(=O)NC(Cc1ccccc1)C(=O)O` (racemic) [N-acetyl DL-phenylalanine] + CN1CCN(C2=Nc3ccccc3Oc3ccc(Cl)cc32)CC1 [loxapine] was tested. Which food intake did it give?
Answer: Its food intake is 0.0223 ± 0.0049.

Question: `CC(=O)N1CCN(c2ccc(OCC3COC(Cn4ccnc4)(c4ccc(Cl)cc4Cl)O3)cc2)CC1` (stereo not given) [ketoconazole] + CN1CCN(C2=Nc3ccccc3Oc3ccc(Cl)cc32)CC1 [loxapine] was tested. Which food intake did it give?
Answer: Its food intake is 0.0239 ± 0.0034.

Question: For `CC[C@H]1OC(=O)C[C@@H](O)[C@H](C)[C@@H](O[C@@H]2O[C@H](C)[C@@H](O[C@H]3C[C@@](C)(O)[C@@H](O)[C@H](C)O3)[C@H](N(C)C)[C@H]2O)[C@@H](CC=O)C[C@@H](C)C(=O)/C=C/C(C)=C/[C@@H]1CO[C@@H]1O[C@H](C)[C@@H](O)[C@@H](OC)[C@H]1OC` [Tylosin] + CN1CCN(C2=Nc3ccccc3Oc3ccc(Cl)cc32)CC1 [loxapine], which food intake is on record?
Answer: Its food intake is 0.0219 ± 0.0051.

Question: Which food intake does the source give for `C#C[C@]1(O)CC[C@H]2[C@@H]3CCC4=CC(=O)CC[C@@H]4[C@H]3C(=C)C[C@@]21CC` [etonogestrel] + CN1CCN(C2=Nc3ccccc3Oc3ccc(Cl)cc32)CC1 [loxapine] here?
Answer: Its food intake is 0.0244 ± 0.012.

Question: For `c1ccc(C2CN3CCSC3=N2)cc1` (stereo not given) [tetramisole (hydrochloride)] + CN1CCN(C2=Nc3ccccc3Oc3ccc(Cl)cc32)CC1 [loxapine], which food intake is on record?
Answer: Its food intake is 0.0209 ± 0.0029.

Question: `CCCC(=O)Nc1ncnc2c1ncn2[C@@H]1O[C@@H]2COP(=O)(O)O[C@H]2[C@H]1OC(=O)CCC` [bucladesine (calcium salt)] + CN1CCN(C2=Nc3ccccc3Oc3ccc(Cl)cc32)CC1 [loxapine] was tested. Which food intake did it give?
Answer: Its food intake is 0.022 ± 0.0033.

Question: For `CCN(CC)CCOC(=O)c1ccc(N)cc1` [procaine (hydrochloride)] + CN1CCN(C2=Nc3ccccc3Oc3ccc(Cl)cc32)CC1 [loxapine], which food intake is on record?
Answer: Its food intake is 0.0224 ± 0.0034.

Question: How did the food intake turn out when `Cc1cc(C)cc(OCC2CNC(=O)O2)c1` (stereo not given) [metaxalone] + CN1CCN(C2=Nc3ccccc3Oc3ccc(Cl)cc32)CC1 [loxapine] was run?
Answer: Its food intake is 0.0236 ± 0.003.

Question: Which food intake does the source give for `O=C(O)CCNC(=O)c1ccccc1` [betamipron] + CN1CCN(C2=Nc3ccccc3Oc3ccc(Cl)cc32)CC1 [loxapine] here?
Answer: The food intake was 0.0228 ± 0.0023.

Question: `CC1=C(C)C(=O)C(C(CCCCCC(=O)O)c2ccccc2)=C(C)C1=O` (stereo not given) [seratrodast] + CN1CCN(C2=Nc3ccccc3Oc3ccc(Cl)cc32)CC1 [loxapine] was tested. Which food intake did it give?
Answer: The food intake was 0.0265 ± 0.0088.

Question: Which food intake does the source give for `C[N+]1(C)CCC(=C(c2ccccc2)c2ccccc2)CC1` [diphenmanil (methylsulfate)] + CN1CCN(C2=Nc3ccccc3Oc3ccc(Cl)cc32)CC1 [loxapine] here?
Answer: The food intake was 0.0235 ± 0.0021.

Question: `CN(C)CCC=C1c2ccccc2C=Cc2ccccc21` [cyclobenzaprine (hydrochloride)] + CN1CCN(C2=Nc3ccccc3Oc3ccc(Cl)cc32)CC1 [loxapine] was tested. Which food intake did it give?
Answer: The food intake was 0.0221 ± 0.0063.

Question: How did the food intake turn out when `CC1(C)O[C@@H]2C[C@H]3[C@@H]4CCC5=CC(=O)C=C[C@]5(C)[C@@]4(F)[C@@H](O)C[C@]3(C)[C@]2(C(=O)CO)O1` [triamcinolone (acetonide)] + CN1CCN(C2=Nc3ccccc3Oc3ccc(Cl)cc32)CC1 [loxapine] was run?
Answer: Its food intake is 0.0224 ± 0.0033.

Question: Which food intake does the source give for `O=P(O)(O)C(O)(Cn1ccnc1)P(=O)(O)O` [Zoledronic acid (monohydrate)] + CN1CCN(C2=Nc3ccccc3Oc3ccc(Cl)cc32)CC1 [loxapine] here?
Answer: Its food intake is 0.0237 ± 0.003.

Question: With `Cc1ncc([N+](=O)[O-])n1CC(C)O` (stereo not given) [secnidazole] + CN1CCN(C2=Nc3ccccc3Oc3ccc(Cl)cc32)CC1 [loxapine] as the molecule, how does the food intake read?
Answer: Its food intake is 0.0205 ± 0.0035.
